Compound activity deposited in PubChem by National Center for Advancing Translational Sciences (NCATS).
Hits are enriched below; roughly 4.6% of the tested compounds scored in any of these assays.
D1 antag – antagonists of human D1 dopamine receptor | P21728 | HEK293 TREx D1 cells, calcium flux, dopamine EC80; stronger effect = lower value | activity change, negative = inhibition, % at 10 µM | 360,000 tested, 3.2% active | AID 504652; in the data active means activity change below about -30%; further: on the % scale 0 is the no-effect control and ±100 the full control effect
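Using tetracycline-induced force-coupled D1 Hek293 cells and a calcium dye, signals were followed for 180 s after compound, then for 180 s after EC80 dopamine, to detect inhibitors.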
D1 agonist – activates the human D1 dopamine receptor; P21728; HEK293 T-REx D1 cells, calcium flux, agonist mode; activation, % at 2 µM; 360,000 tested, 1% active; AID 504660; further: 0% is about no effect
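Agonism was scored from calcium flux recorded over 180 s (1 read/s) after pintool compound addition, following a 10-cycle baseline. Cells were inducible force-coupled HEK293 TREx D1, plated overnight at 30 C and loaded with no-wash calcium dye.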
TRHR ag – agonists of human TRH receptor | P34981 | TRHR cells, calcium flux fluo-8, FDSS agonist mode | activation, % at 2 µM | 360,000 tested, 0.18% active; further: 0% is about no effect
Target sequence (P34981 whole entry, looked up): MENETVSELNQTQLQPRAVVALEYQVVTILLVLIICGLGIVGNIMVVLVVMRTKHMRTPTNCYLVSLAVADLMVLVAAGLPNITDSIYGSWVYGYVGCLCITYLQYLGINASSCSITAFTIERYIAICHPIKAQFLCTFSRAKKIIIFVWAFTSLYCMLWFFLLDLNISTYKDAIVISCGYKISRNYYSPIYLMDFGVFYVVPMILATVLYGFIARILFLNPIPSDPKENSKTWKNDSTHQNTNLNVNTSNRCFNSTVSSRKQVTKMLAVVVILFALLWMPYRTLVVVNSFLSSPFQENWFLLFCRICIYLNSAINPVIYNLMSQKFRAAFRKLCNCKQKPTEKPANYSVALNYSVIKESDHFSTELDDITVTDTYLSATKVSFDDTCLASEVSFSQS
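In this calcium-flux screen, cells bearing human TRHR are dye-loaded with fluo-8, baselined for 10 cycles, then exposed to library compounds; positive kinetic calcium responses during the agonist phase mark hits, with TRH as control.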
TRHR PAM – allosterically enhances the human TRH receptor. P34981. TRHR cells, fluo-8 calcium fluorescence, EC20 TRH enhancement. enhancement, % at 2 µM. 360,000 tested, 0.66% active. AID 493056; in the data active means enhancement above about 30%; further: 0% is about no effect
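TRHR-expressing cells loaded with fluo-8 calcium dye were read kinetically (ex 480/em 530) during compound addition, then stimulated with an EC20 of TRH (10 nM final). Enhancement of the Gq-mediated intracellular calcium response was scored.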
D1 potentiator – potentiators of human D1 dopamine receptor; P21728; HEK293 TREx D1 cells, calcium flux, dopamine EC20 potentiation; potentiation, % at 10 µM; 360,000 tested, 0.036% active; in the data active means potentiation above about 30%; further: 0% is about no effect
* = called active by the depositor. Unless noted, no stated cut-off is given here; in the data, active means activation above about 30%; inactive means the rest.

What do the screens show for `CC(C)CC(=O)Nc1ccc(C(=O)OCc2cc(=O)n3nc(C(C)C)sc3n2)cc1`?
D1 antag: 13.9; D1 agonist: 2.7; TRHR ag: -1.8; TRHR PAM: 4.6; D1 potentiator: -0.1

How did Cc1ccc(S(=O)(=O)c2c(Nc3ccc(C)c(C)c3)sc(C(=O)c3ccc4c(c3)OCO4)c2N)cc1 do in these assays?
D1 antag: -22.9; D1 agonist: 67.6*; TRHR ag: 6.5; TRHR PAM: -17.8; D1 potentiator: 5.8

How did Cc1ccccc1COC(=O)CCCC1=NS(=O)(=O)c2ccccc2N1 do in these assays?
D1 antag: -0.5; D1 agonist: 30.6*; TRHR ag: 2.4; TRHR PAM: -5.1; D1 potentiator: -2.7

Results for CC(C)Cc1ccc(C(C)C(=O)Nc2cccnc2)cc1 (stereo not drawn) ?
D1 antag: -50.9*; D1 agonist: 75.2*; TRHR ag: 10.4; TRHR PAM: -6.8; D1 potentiator: -4.7

Results for Cc1nc(NC(=O)c2ccccc2)sc1C1(C)CC(c2c(Cl)cccc2Cl)=NO1 (stereo not drawn) ?
D1 antag: -35.5*; D1 agonist: 3.3; TRHR ag: 0.1; TRHR PAM: -2.7; D1 potentiator: -7.9

What do the screens show for `O=C(N/N=C/C(c1ccccc1)c1ccccc1)c1ccccc1F`?
D1 antag: -4.2; D1 agonist: 4.7; TRHR ag: -1.2; TRHR PAM: -6.8; D1 potentiator: -1.4

Results for CC(C)n1c(=O)c2oc3ccccc3c2n(CC(=O)Nc2ccccc2Cl)c1=O ?
D1 antag: 16.9; D1 agonist: 5.8; TRHR ag: 1.0; TRHR PAM: -1.0; D1 potentiator: 0.7

How did CNc1oc(-c2ccco2)nc1C#N do in these assays?
D1 antag: 9.2; D1 agonist: -0.1; TRHR ag: 0.0; TRHR PAM: 6.1; D1 potentiator: -3.2

How did Cn1c(=O)n(C)c2cc(N3CCOCC3)c(NC(=O)c3ccc(F)cc3)cc21 do in these assays?
D1 antag: 2.7; D1 agonist: 1.8; TRHR ag: 0.2; TRHR PAM: 31.6*; D1 potentiator: 1.6

What do the screens show for `COc1ccc(CCNC(=O)c2cc(-c3ccccc3O)n[nH]2)cc1OC`?
D1 antag: -32.9*; D1 agonist: 2.9; TRHR ag: -0.7; TRHR PAM: -3.3; D1 potentiator: -0.8

What do the screens show for `CCOc1ccccc1CNc1ncnc2ccc(-c3c(C)noc3C)cc12`?
D1 antag: -1.7; D1 agonist: 2.8; TRHR ag: 0.5; TRHR PAM: 21.7; D1 potentiator: 5.9

What do the screens show for `COc1ccc(S(=O)(=O)Nc2ccccc2C(=O)N2CCOCC2)cc1Cl`?
D1 antag: -1.5; D1 agonist: 1.7; TRHR ag: -0.2; TRHR PAM: 14.6; D1 potentiator: -0.8

How did COc1cc(NC(=O)c2c(C)nn(-c3ccc(F)cc3)c2-n2cccc2)cc(OC)c1 do in these assays?
D1 antag: 0.2; D1 agonist: 5.5; TRHR ag: 41.6*; TRHR PAM: 8.7; D1 potentiator: -1.1

What do the screens show for `CCOc1ccc(-c2nnc(SCC(=O)NCCC(C)C)nc2-c2ccc(OCC)c(OC)c2)cc1OC`?
D1 antag: 5.4; D1 agonist: 5.2; TRHR ag: -0.6; TRHR PAM: -2.7; D1 potentiator: -2.3

How did COC(=O)/C=C1\SC(=Nc2ccc(Cl)c(Cl)c2)NC1=O do in these assays?
D1 antag: 10.0; D1 agonist: 2.4; TRHR ag: 0.1; TRHR PAM: 0.7; D1 potentiator: -0.5

Results for CCOC(=O)c1ccc(NC(=O)CCc2nc(-c3ccc(C)cc3)no2)cc1 ?
D1 antag: 0.8; D1 agonist: 45.2*; TRHR ag: -2.4; TRHR PAM: 14.9; D1 potentiator: -8.6

What do the screens show for `COc1ccc(N(CC(=O)NCCc2ccccc2)S(=O)(=O)c2ccc(OC)c(OC)c2)cc1`?
D1 antag: -11.8; D1 agonist: 7.0; TRHR ag: -0.6; TRHR PAM: -2.1; D1 potentiator: -0.6

Results for O=C(Nc1ccc(Cl)cc1)c1ccc(OCC2CCCO2)cc1 (stereo not drawn) ?
D1 antag: -65.8*; D1 agonist: 3.6; TRHR ag: 0.5; TRHR PAM: 16.2; D1 potentiator: -3.9

What do the screens show for `Cn1cnc2c(=O)oc3ccc(S(=O)(=O)N4CCN(c5ccccc5F)CC4)cc3c21`?
D1 antag: -6.1; D1 agonist: -0.5; TRHR ag: -0.9; TRHR PAM: 9.6; D1 potentiator: -1.9
